The subject of assay [1] is S. cerevisiae SK1 pCDA2-eGFP (USY613), sporulating. Briefly: CDA2-GFP sporulation assay sensitivity score (z-score vs DMSO controls); higher = stronger inhibition of sporulation, active = hit call of the paper.
Assay [2] concerns S. cerevisiae AD1-9 (efflux-pump deficient), vegetative growth in YPD. As to the kind of experiment: growth sensitivity score (doubling time z-score vs DMSO controls); higher = slower growth, strongly negative scores also mark growth inhibition (complete suppression), active = hit call of the paper. The essentials: (§1)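 Rich medium in microtiter plates was seeded with Saccharomyces cerevisiae strains BY4741 and AD1-9 at an OD600 of 0.065, and compounds were added as a 1:100 dilution of DMSO stock. A Tecan GENios reader recorded optical density every 15 min for 24 hours, with eight solvent-only wells in each experiment. Average doubling time was the time to reach a set generation point divided by generation number. The growth sensitivity score was the compound mean minus the solvent-only mean, divided by the solvent-only standard deviation.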

Assay [3] has as its system S. cerevisiae BY4741 (wild-type), vegetative growth in YPD. The description is as above. The essentials:
as §1

The mark [4] stands for this setting: stock concentration (mM, diluted 1:100): 10.
Setting [5] is: stock concentration (mM, diluted 1:100): 10.1.
[6] abbreviates: stock concentration (mM, diluted 1:100): 8.6.

Results on 28 compounds are retold here after the supplement of paper PMC3414501.

Where a name gives a salt, the structure may show the parent alone.
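Throughout, for CDA2-GFP sporulation assay sensitivity score (z-score vs DMSO controls): active if sensitivity score above 5.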

Turning to `NC(=O)C[S+]([O-])C(c1ccccc1)c1ccccc1` (stereo unspecified) [Modafinil], in assay [1] (setting [4]), the “CDA2-GFP sporulation assay sensitivity score” value is -0.48 (inactive). Besides, the values for the growth sensitivity score in assay [2] (setting [4]) and in assay [3] (setting [4]) were -1.24 (inactive) and -1.13 (inactive), respectively.

Consider `C[C@]12CC[C@H](O)CC1=CC[C@@H]1[C@@H]2CC[C@]2(C)C(=O)CC[C@@H]12` [Dehydroepiandrosterone], for which the “CDA2-GFP sporulation assay sensitivity score” value in assay [1] (setting [4]) is 15.7 (active). Also, the growth sensitivity score in assay [2] (setting [4]) was 70.9 (active); in assay [3] (setting [4]), 7.64 (active).

On to `CC[C@]1(O)CC[C@H]2[C@@H]3CCC4=CCCC[C@@H]4[C@H]3CC[C@@]21C` [Ethylestrenol], for which the “CDA2-GFP sporulation assay sensitivity score” value in assay [1] (setting [4]) is 8.75 (active). Moreover, the growth sensitivity score in assay [2] (setting [4]) is 93.9 (active); in assay [3] (setting [4]) it was 2.86 (active).

As to `C[C@]12CC[C@H](O)CC1=CC[C@@H]1[C@@H]2CC[C@@]2(C)[C@H]1CC[C@]2(C)O` [Methylandrostenediol], the “CDA2-GFP sporulation assay sensitivity score” value in assay [1] (setting [5]) was 0.44 (inactive). For the same compound, the growth sensitivity score in assay [2] (setting [5]) is 15.1 (active); in assay [3] (setting [5]), 0.35 (inactive).

Turning to `CNC1CC(c2ccc(Cl)c(Cl)c2)c2ccccc21` (stereo unspecified) [Indatraline], the “CDA2-GFP sporulation assay sensitivity score” value in assay [1] (setting [4]) is 2.43 (inactive).

As to `N=C(NCc1ccc(Cl)cc1)SCCCc1c[nH]cn1` [Clobenpropit], the “CDA2-GFP sporulation assay sensitivity score” value in assay [1] (setting [4]) is 1.25 (inactive). The growth sensitivity score is 0.21 (inactive) in assay [2] (setting [4]) and 0.09 (inactive) in assay [3] (setting [4]).

As to `CS(=O)(=O)Nc1ccc(Cc2noc(-c3ccc4[nH]cc(CCN)c4c3)n2)cc1`, the “CDA2-GFP sporulation assay sensitivity score” value in assay [1] (setting [4]) is 2.55 (inactive). Besides, the growth sensitivity score in assay [2] (setting [4]) is -0.07 (inactive); in assay [3] (setting [4]), 0.39 (inactive).

In the case of `CCN(CC)CCOC(=O)C(O)(c1ccccc1)c1ccccc1` [Benactyzine hydrochloride], the “CDA2-GFP sporulation assay sensitivity score” value in assay [1] (setting [4]) was 0.09 (inactive). Besides, the results for the growth sensitivity score in assay [2] (setting [4]) and in assay [3] (setting [4]) were -0.44 (inactive) and -0.83 (inactive), respectively.

As to `COc1cc(N)c(Cl)cc1C(=O)NC1CN2CCC1CC2` (stereo unspecified) [Zacopride], in assay [1] (setting [4]), the “CDA2-GFP sporulation assay sensitivity score” value was 2.91 (inactive). Moreover, the growth sensitivity score was -2.46 in assay [2] (setting [4]) and -1.3 (inactive) in assay [3] (setting [4]).

Consider `C[C@]12Cc3c[nH]nc3C[C@@H]1CC[C@@H]1[C@@H]2CC[C@@]2(C)[C@H]1CC[C@]2(C)O` [Stanozolol], for which, in assay [1] (setting [4]), the “CDA2-GFP sporulation assay sensitivity score” value was -4.38 (inactive). The growth sensitivity score in assay [2] (setting [4]) was 9.25 (active); in assay [3] (setting [4]), 1.13 (inactive).

For `Oc1ccc2c3c1O[C@H]1[C@@H](O)CC[C@@]4(O)[C@@H](C2)N(CC2CCC2)CC[C@]314` [Nalbuphine], in assay [1] (setting [4]), the “CDA2-GFP sporulation assay sensitivity score” value was -0.4 (inactive). The growth sensitivity score in assay [2] (setting [4]) was -1.74 (inactive); in assay [3] (setting [4]) it was -0.96 (inactive).

Consider `CN1C(=O)COc2c(C(=O)NC3CN4CCC3CC4)cc(Cl)cc21` (stereo unspecified) [Azasetron], for which the growth sensitivity score in assay [2] (setting [4]) is -0.58 (inactive); in assay [3] (setting [4]), -0.56 (inactive).

`CN=C1CN(O)C(c2ccccc2)=c2cc(Cl)ccc2=N1` [Chlordiazepoxide]: the “CDA2-GFP sporulation assay sensitivity score” value in assay [1] (setting [4]) was 1.73 (inactive). For the same compound, the growth sensitivity score is 0.94 (inactive) in assay [2] (setting [4]) and 1.44 (inactive) in assay [3] (setting [4]).

Regarding `COC(=O)N1CCN(C(=O)Cc2ccc(Cl)c(Cl)c2)C(CN2CCCC2)C1` (stereo unspecified), the “CDA2-GFP sporulation assay sensitivity score” value in assay [1] (setting [4]) is 3.34 (inactive). Also, the results for the growth sensitivity score in assay [2] (setting [4]) and in assay [3] (setting [4]) were -1.16 (inactive) and -1.35 (inactive), respectively.

Consider `CCCN1C[C@H](CSC)C[C@@H]2c3cccc4[nH]cc(c34)C[C@H]21` [Pergolide mesylate], for which the growth sensitivity score in assay [2] (setting [4]) is 3.13 (active); in assay [3] (setting [4]), 2.05 (active).

Turning to `C[C@]12CCC(=O)C[C@@H]1CC[C@@H]1[C@@H]2CC[C@@]2(C)[C@H]1CC[C@]2(C)O` [Mestanolone], the “CDA2-GFP sporulation assay sensitivity score” value in assay [1] (setting [5]) was 0.79 (inactive). Further, the growth sensitivity score in assay [2] (setting [5]) is 2.2 (active); in assay [3] (setting [5]) it was -0.15 (inactive).

On to `Oc1ccc2c3c1O[C@H]1c4[nH]c5ccccc5c4C[C@@]4(O)[C@@H](C2)N(CC2CC2)CC[C@]314` [Naltrindole], for which, in assay [1] (setting [4]), the “CDA2-GFP sporulation assay sensitivity score” value is 3.11 (inactive). Further, the growth sensitivity score is -3.12 in assay [2] (setting [4]) and -1.11 (inactive) in assay [3] (setting [4]).

Take `O=C1CN=C(c2ccccc2)c2cc([N+](=O)[O-])ccc2N1` [Nitrazepam]: the “CDA2-GFP sporulation assay sensitivity score” value in assay [1] (setting [4]) is -0.69 (inactive). Further, the growth sensitivity score is 8.16 (active) in assay [2] (setting [4]) and 2.01 (active) in assay [3] (setting [4]).

`CCOC(=O)C1(c2ccccc2)CCN(CCC(C#N)(c2ccccc2)c2ccccc2)CC1` [Diphenoxylate]: the “CDA2-GFP sporulation assay sensitivity score” value in assay [1] (setting [6]) is 1.47 (inactive). The growth sensitivity score in assay [2] (setting [6]) is 5.75 (active); in assay [3] (setting [6]), -0.94 (inactive).

`CN1C(=O)CN=C(c2ccccc2)c2cc([N+](=O)[O-])ccc21` [Nimetazepam]: in assay [1] (setting [4]), the “CDA2-GFP sporulation assay sensitivity score” value is -0.53 (inactive). In addition, the growth sensitivity score in assay [2] (setting [4]) was 0.79 (inactive); in assay [3] (setting [4]), -0.45 (inactive).

Take `OC1CCCCC1N1CCC(c2ccccc2)CC1` (stereo unspecified) [Vesamicol hydrochloride]: the “CDA2-GFP sporulation assay sensitivity score” value in assay [1] (setting [4]) is 1.08 (inactive). Moreover, the growth sensitivity score was -0.57 (inactive) in assay [2] (setting [4]) and -0.16 (inactive) in assay [3] (setting [4]).

For the compound `COc1cccc(C2(O)CCCCC2CN(C)C)c1` (stereo unspecified) [Tramadol], in assay [1] (setting [4]), the “CDA2-GFP sporulation assay sensitivity score” value was 0.06 (inactive). Also, the growth sensitivity score was -0.93 (inactive) in assay [2] (setting [4]) and -0.39 (inactive) in assay [3] (setting [4]).

As for `COc1ccc2[nH]cc(C3=CCNCC3)c2c1`, the values for the growth sensitivity score in assay [2] (setting [5]) and in assay [3] (setting [5]) were -2.3 and -0.36 (inactive), respectively.

In the case of `CC[C@@H]1C=CC=CC[C@H](C)[C@@H](O)[C@@H](C)C(=O)[C@H](C)[C@@H](O)[C@H](C)C(=O)[C@H](C)[C@@H](O)[C@H](C)C=CC(=O)O[C@H]2[C@@H](C)[C@@H](CC1)O[C@@]1(CC[C@@H](C)[C@@H](C[C@H](C)O)O1)[C@@H]2C` [Oligomycin c], in assay [1] (setting [4]), the “CDA2-GFP sporulation assay sensitivity score” value is -1.43 (inactive). In addition, the growth sensitivity score in assay [2] (setting [4]) was 0.66 (inactive); in assay [3] (setting [4]) it was 1.53 (inactive).

Take `C[C@]12C/C(=C/O)C(=O)C[C@@H]1CC[C@@H]1[C@@H]2CC[C@@]2(C)[C@H]1CC[C@]2(C)O` [Oxymetholone]: the “CDA2-GFP sporulation assay sensitivity score” value in assay [1] (setting [5]) is 1.28 (inactive). For the same compound, the growth sensitivity score in assay [3] (setting [5]) is 9.13 (active).

As for `CC(C)CC(N(C)C)C1(c2ccc(Cl)cc2)CCC1` (stereo unspecified) [Sibutramine hydrochloride], the “CDA2-GFP sporulation assay sensitivity score” value in assay [1] (setting [4]) is 8.57 (inactive). In addition, the growth sensitivity score in assay [2] (setting [4]) was 6.62 (active); in assay [3] (setting [4]), 1.85 (inactive).

For the compound `O=c1c2ccccc2[se]n1-c1ccccc1` [Ebselen], the growth sensitivity score in assay [2] (setting [4]) is -16.9.

Turning to `C=C1C[C@@H]2[C@H](CC[C@]3(C)C(=O)CC[C@@H]23)[C@@]2(C)C=CC(=O)C=C12` [Exemestane], in assay [1] (setting [4]), the “CDA2-GFP sporulation assay sensitivity score” value is 7.73 (active). The growth sensitivity score is 4.58 (active) in assay [2] (setting [4]) and 0.77 (inactive) in assay [3] (setting [4]).
